These results are taken from PubChem BioAssay (NCATS).

For experiment [1], the target named is Glutathione peroxidase 1 (Homo sapiens) (UniProt P07203). The experiment is described as follows: Primary qHTS Assay for Inhibitors of Recombinant Selenoprotein Glutathione Peroxidase 1 (GPX1) (AID 1845191). Further: nearly all actives have a fitted effect of over 65% in size. Further: potency means the concentration at half of the fitted maximal effect. In outline:
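10 nM GPX1 + cpd, 30 min RT; start w/ 1 mM GSH, 0.5 mM cumene hydroperoxide, 0.5 mM NADPH, 100 nM GR, 0.01% BSA; buffer 50 mM Tris-HCl pH 7.5, 2 mM EDTA, 150 mM NaCl; Fl 340/450, 0 & 15 min.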
Background: In qHTS, concentration-response curves come from the screen itself.

Experiment [2] addresses Phospholipid hydroperoxide glutathione peroxidase GPX4 (Homo sapiens) (UniProt P36969). The experiment is described as follows: Primary qHTS Assay for Inhibitors of Recombinant Selenoprotein Glutathione Peroxidase 4 (GPX4) (AID 1845192). Further: nearly all actives have a fitted effect of over 65% in size. Further: potency means the concentration at half of the fitted maximal effect. In outline: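 NADPH consumption, followed by fluorescence at 340/450 nm between 0 and 15 min, reports GPX4 activity via coupled glutathione reductase (100 nM). Enzyme 200 nM was pre-exposed to compound 30 min; 0.5 mM cumene hydroperoxide and 1 mM GSH served as substrates.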

Experiment [3] has as its target Luciferin 4-monooxygenase (Photinus pyralis) (UniProt P08659). The experiment is described as follows: Primary firefly luciferase (FLuc) qHTS assay for identification of artifact compounds. (AID 1845220). Further: nearly all actives have a fitted effect of over 60% in size. Further: potency means the concentration at half of the fitted maximal effect. In outline:
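Compounds sat 15 min at room temperature with 10 uM luciferin and 10 uM ATP (pH 7.6 Tris acetate). Firefly luciferase (10 nM final) was then added, and luminescence was read 5 min later. Data normalized to no-enzyme and DMSO controls were Hill-fitted.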

The test system of experiment [4] is Nanoluciferase (engineered Oplophorus gracilirostris luciferase). The experiment is described as follows: Primary Nanoluciferase (NLuc) qHTS assay for identification of artifact compounds. (AID 1845222). Further: potency means the concentration at half of the fitted maximal effect. The essentials: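 Luminescence from secreted NLuc (filtered, 1:55-diluted S16 cell medium) read 5 min after Nano-Glo substrate; compounds preincubated 15 min, RT. Hill fits of inhibition normalized to DMSO and no-enzyme.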

The nature of experiment [5]: Primary redox qHTS assay for identification of artifact compounds. (AID 1845223). The essentials:
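Amplex Red (25 uM) and HRP (250 mU/mL) in HBSS, with compounds for 15 min, then 250 uM DTT for 30 min, room temperature, dark. Fluorescence 525/598 nm read; normalized to DMSO and 10 uM DA3003; Hill fit.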

Values without a mark were called inactive. Results filed as inconclusive are left out. Active and inactive are the calls of the source. The call rests on the fitted dose curve; in most records, active means well fitted curve in the direction sought with a large enough effect; inconclusive means small, poorly fitted or top-dose-only effect, or another doubt; inactive means no such curve, though single readings can be large; an effect the other way counts as inactive or inconclusive.

Sequence of Glutathione peroxidase 1 (Homo sapiens) (P07203 whole entry, looked up): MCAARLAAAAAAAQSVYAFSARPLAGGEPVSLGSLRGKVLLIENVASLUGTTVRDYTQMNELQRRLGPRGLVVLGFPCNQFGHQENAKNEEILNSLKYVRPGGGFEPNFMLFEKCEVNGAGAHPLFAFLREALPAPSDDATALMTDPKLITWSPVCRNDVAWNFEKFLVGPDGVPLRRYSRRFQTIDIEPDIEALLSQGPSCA
Sequence of Phospholipid hydroperoxide glutathione peroxidase GPX4 (Homo sapiens) (P36969 whole entry, looked up): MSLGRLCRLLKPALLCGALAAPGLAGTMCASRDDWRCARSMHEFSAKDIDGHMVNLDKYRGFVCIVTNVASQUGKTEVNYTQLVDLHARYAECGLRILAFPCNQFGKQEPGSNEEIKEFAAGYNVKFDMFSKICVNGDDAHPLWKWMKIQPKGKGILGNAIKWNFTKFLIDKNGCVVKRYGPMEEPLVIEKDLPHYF

Consider `C=CS(=O)(=O)NC1CCN(C(=O)CNc2cc(I)c(Cl)cc2OC)CC1`, for which the Potency result in experiment [1], in experiment [2], in experiment [3], in experiment [4] and in experiment [5] was “inactive” each time.
Consider `COc1ccccc1C(=O)Nc1cc2c(cc1N1CCCC1)n(C)c(=O)n2C`, for which the Potency entry in experiment [1], in experiment [2], in experiment [3], in experiment [4] and in experiment [5] was “inactive” in each case.
In the case of `O=C(Nc1cccc([N+](=O)[O-])c1)c1cccc(S(=O)(=O)N2CCCCCC2)c1`, the Potency result in experiment [1], in experiment [2], in experiment [3], in experiment [4] and in experiment [5] was “inactive” throughout.
As for `COc1cc(CCO)ccc1O[C@@H]1O[C@H](CO)[C@@H](O)[C@H](O)[C@H]1O`, the Potency entry in experiment [1], in experiment [2], in experiment [3], in experiment [4] and in experiment [5] was “inactive” throughout.
As for `Cn1cc(C2=C(c3coc4ccccc34)C(=O)NC2=O)c2cc(Br)ccc21`, the Potency result in experiment [1], in experiment [2], in experiment [3], in experiment [4] and in experiment [5] was “inactive” throughout.
As for `Cc1cc(C)c(S(=O)(=O)n2cc(C)cc2C)c(C)c1`, the Potency result in experiment [1], in experiment [2], in experiment [3], in experiment [4] and in experiment [5] was “inactive” throughout.
On to `COC(=O)C[C@H]1[C@]2(C)C3=C(C)[C@H](c4ccoc4)C[C@H]3O[C@@H]2[C@H](O)C2[C@](C)(C(=O)OC)C=CC(=O)[C@@]21C` (stereo not given in full), for which the Potency result in experiment [1], in experiment [2], in experiment [3], in experiment [4] and in experiment [5] was “inactive” throughout.
For `COc1ccc(N2CCN(C(=O)c3cc4c(s3)-c3ccccc3S(=O)(=O)C4)CC2)cc1`, the Potency entry in experiment [1], in experiment [2], in experiment [3], in experiment [4] and in experiment [5] was “inactive” throughout.
As to `O=C(NC1CCN(CCCCC2(C(=O)NCC(F)(F)F)c3ccccc3-c3ccccc32)CC1)c1ccccc1-c1ccc(C(F)(F)F)cc1`, the Potency entry in experiment [1], in experiment [2], in experiment [3], in experiment [4] and in experiment [5] was “inactive” each time.
With `CC(/C=C/C(=O)NO)=C\[C@@H](C)C(=O)c1ccc(N(C)C)cc1`, the Potency result in experiment [1], in experiment [2], in experiment [3], in experiment [4] and in experiment [5] was “inactive” each time.
For the compound `CCOC(=O)c1cnn(-c2ccccc2)c1NC(=O)c1cc2nc(-c3ccco3)cc(C(F)(F)Cl)n2n1`, the Potency result in experiment [1], in experiment [2], in experiment [3], in experiment [4] and in experiment [5] was “inactive” throughout.
On to `O=C(O)CCc1nccc2c1[nH]c1ccccc12`, for which the results for the Potency in experiment [1] and in experiment [2] were 25.5 µM (active) and 22.7 µM (active), respectively. Moreover, the Potency result in experiment [3], in experiment [4] and in experiment [5] was “inactive” in each case.
With `CC(=O)O[C@]1(C(C)=O)CC[C@H]2[C@@H]3CCC4=CC(=O)CCC4=C3[C@@H](c3ccc(N(C)C)cc3)C[C@@]21C`, the Potency result in experiment [1], in experiment [2], in experiment [3], in experiment [4] and in experiment [5] was “inactive” each time.
As to `Cc1c(C(=O)NCc2cccnc2)nn(-c2ccc(Cl)cc2Cl)c1-c1ccc(Cl)cc1`, the Potency result in experiment [1], in experiment [2], in experiment [3], in experiment [4] and in experiment [5] was “inactive” each time.
Consider `CCOc1ccc(-n2c([C@@H](C)N(Cc3cccnc3)C(=O)Cc3ccc(OC(F)(F)F)cc3)nc3ncccc3c2=O)cc1`, for which the Potency result in experiment [1], in experiment [2], in experiment [3], in experiment [4] and in experiment [5] was “inactive” each time.
In the case of `C=C1CC2OC(=O)C(=C)C2C(O)/C=C(\C)CCC1O` (stereo not given), the Potency entry in experiment [1], in experiment [2], in experiment [3], in experiment [4] and in experiment [5] was “inactive” throughout.
For the compound `O=C(NS(=O)(=O)c1ccc(Br)s1)c1ccc(Cl)cc1Cl`, the Potency entry in experiment [1], in experiment [2], in experiment [3] and in experiment [5] was “inactive” throughout. Further, the Potency in experiment [4] was 6.75 µM (active).
Consider `N#Cc1cc(-c2ccnc(Nc3ccc(N4CCOCC4)cc3)n2)ccc1OC1CCOCC1`, for which the Potency result in experiment [1], in experiment [2], in experiment [3], in experiment [4] and in experiment [5] was “inactive” each time.
Take `CC[C@H](C)/C=C(C)/C=C/C1=CC2=C(Cl)C(=O)[C@](C)(O)[C@H](OC(C)=O)[C@H]2CO1`: the Potency result in experiment [1], in experiment [2], in experiment [3], in experiment [4] and in experiment [5] was “inactive” in each case.
In the case of `COc1ccc(C2Oc3c(OC)cc(CCCO)cc3C2COC2OC(CO)C(O)C(O)C2O)cc1OC` (stereo not given), the Potency entry in experiment [1], in experiment [2], in experiment [3], in experiment [4] and in experiment [5] was “inactive” each time.
Take `Cc1[nH]c2ccc(F)cc2c1-c1nc2c3cccnc3c3ncccc3c2[nH]1`: the Potency entry in experiment [1], in experiment [2], in experiment [3], in experiment [4] and in experiment [5] was “inactive” each time.
`O=c1ccc2ccc(OCCCCN3CCN(c4cccc5sccc45)CC3)cc2[nH]1`: the Potency result in experiment [1], in experiment [2], in experiment [3], in experiment [4] and in experiment [5] was “inactive” each time.
For the compound `CN1CCc2cc3c(cc2C(=O)Cc2cc4c(cc2C1)OCO4)OCO3`, the Potency entry in experiment [1], in experiment [2], in experiment [3], in experiment [4] and in experiment [5] was “inactive” in each case.
In the case of `Cc1c(NC(=O)c2cc3c(s2)CCCC3)cccc1-c1cn(C)c(=O)c(Nc2ccc(C3C(=O)N(C)CCN3C)cc2)n1` (stereo not given), the Potency result in experiment [1], in experiment [2], in experiment [4] and in experiment [5] was “inactive” each time. Further, the Potency in experiment [3] was 4.78 µM (active).
As to `CC(C)(O)/C=C/C(=O)[C@](C)(O)[C@H]1[C@H](O)C[C@@]2(C)[C@@H]3CC=C4[C@@H](C[C@H](O[C@@H]5O[C@H](CO)[C@@H](O)[C@H](O)[C@H]5O)C(=O)C4(C)C)[C@]3(C)C(=O)C[C@]12C`, the Potency result in experiment [1], in experiment [2], in experiment [3], in experiment [4] and in experiment [5] was “inactive” throughout.
With `CCn1c(=O)c(-c2ccc(-c3cncs3)cc2Cl)cc2cnc(Nc3ccc(N4CCN(C)CC4)cc3)nc21`, the Potency result in experiment [1], in experiment [2], in experiment [3], in experiment [4] and in experiment [5] was “inactive” each time.
For the compound `Cn1c(CO)c(-c2ccccc2)c2cc([N+](=O)[O-])ccc21`, the Potency result in experiment [1], in experiment [2], in experiment [3], in experiment [4] and in experiment [5] was “inactive” each time.
